“And” between values parts separate entries of the source, which are not always exact repeats. Equal entries are not always repeated. Compounds without any hit were thinned out: in the full panel of roughly 83,000, 20% have a hit.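 48-hour exposure, single concentration, 96-well plates; percent growth endpoint where 0 means no net growth. Active: below 10.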 A number with no mark means an inactive call. The source made the active and inactive calls.
Test system: MDA-MB-468 breast
Assay: NCI-60 one-dose screen, 48 h (100 = growth as untreated, 0 = no growth, -100 = all killed)
Details: 10 µM unless noted

| SMILES | growth |
| --- | --- |
| CCCCCC(C)(O)C(C(=O)O)c1ccccc1 (stereo not drawn) | 108% |
| C#CCn1c(-c2cccc(OCCCCl)c2)nc2c1c(=O)n(C)c(=O)n2C | 71.6% |
| O=[N+]([O-])c1ccc(S(=O)(=O)NN=C2CCCCC2)cc1 | 115% |
| Clc1ccc(Cc2nc3ccccc3s2)cc1 | 104% |
| COc1ccc(/C=C2\Oc3cc(OCCCN4CCCCC4)ccc3C2=O)cc1OC | 76.4% |
| COc1cc2nc(-c3ccc(C(F)(F)F)cc3)cc(OCCCN3CCCCC3)c2cc1OC | 52.5% |
| Cn1cc(-c2nnc(-c3cn(C)c4ncccc34)s2)c2ccccc21 | 12.6% |
| N#CC1C(C#N)C(C(=O)c2ccc(Br)cc2)N2c3ccccc3C=CC12 (stereo not drawn) | -7.38% (active) |
| COC1=C(OC)C(=O)C(SC/C=C(\C)CCCC(C)CCCC(C)CCCC(C)C)=CC1=O (stereo not drawn) | 42.6% |
| C=C1CCC2C3(C)COC(C)(C)OC3CCC2(C)C1C/C=C1/C(=O)OCC1OC(C)=O (stereo not drawn) | 7.86% (active) |
| COc1ccc2c(O)c(/C=C3\N=Nc4nc(C)ccc43)oc2c1CC1CCNCC1 | 0.98% (active) |
| CCOC(=O)c1c(Nc2ccccc2)nn2c(-c3ccc(Br)cc3)ccnc12 | 67.5% |
| Nc1c(C(=O)Nc2ccccc2Cl)sc2nc3c(cc12)CCCCCC3 | -1.41% (active) |
| OC(c1cc(-c2ccc(Cl)cc2)nc2c(Cl)cccc12)C1CCCCN1 (stereo not drawn) | -86.7% (active) |
| O=[N+]([O-])c1ccc(/C(=C/c2ccccc2)[n+]2ccccc2)cc1 | 101% |
| COc1cc2nc(Sc3sc(N)nc3C)n(-c3ccc(Oc4ccccc4)cc3)c(=O)c2cc1OC | 80.2% |
| Cc1cc(Cl)c2ccc(N(C)C)cc2n1 | 94.3% |
| O=C(Cn1nncc1CN1C(=O)CSC1=O)Nc1ccc(F)cc1 | 104% |
| C=C1C(=O)O[C@H]2[C@H]1CC/C(C(=O)NCCCCCCCCNC(=O)/C1=C/CC[C@@]3(C)O[C@H]3[C@H]3OC(=O)C(=C)[C@@H]3CC1)=C\CC[C@@]1(C)O[C@@H]21 | 35.7% |

| SMILES | growth |
| --- | --- |
| Cc1n(Cc2ccc3ccccc3n2)cc[n+]1Cc1ccc2ccccc2n1 | 8.07% (active) |
| COc1ccc(Cn2c(NCCN=C(N)N)nc(=O)n(Cc3ccc(F)cc3)c2=O)cc1 | 56.7% and 33.4% |
| O=C1/C(=C/c2cccc(Br)c2)COc2ccc(O)c(O)c21 | -47.5% (active) |
| COc1ccc(C2=NN(c3ccc(S(N)(=O)=O)cc3)C(c3cn(-c4ccccc4)nc3-c3ccc(Cl)cc3)C2)cc1 (stereo not drawn) | 106% |
| COc1cc(C(=O)/C=C/c2cccnc2Nc2ccc(Cl)cc2)cc(OC)c1OC | -80.1% (active) |
| COc1cc(C2C=C(c3cccc(NC(C)=O)c3)Nc3ncnn32)cc(OC)c1OC (stereo not drawn) | 13.4% |
| Cn1c(=O)c2c(nc3n(-c4ccc(Cl)cc4Cl)c(Sc4nc(-c5ccccc5)c(C#N)c(=O)[nH]4)cn23)n(C)c1=O | 60.5% |
| C=C1C(=O)O[C@H]2[C@H]1CC/C(CNC(=O)c1cc3cc(OC)ccc3[nH]1)=C\CC[C@@]1(C)O[C@@H]21 | -67.7% (active) |
| N[C@@H](Cc1ccccc1)[C@@H](O)C(=O)NCc1ccc(F)cc1 | 114% |
| C=C[C@@H]1C[C@@H]2Cc3cc(F)ccc3N1O2 | 116% |
| Nc1nc(Nc2ccccc2SSc2ccccc2Nc2nc(N)nc(-c3cccc(Cl)c3)n2)nc(-c2cccc(Cl)c2)n1 | 95.3% |
| Cc1cc(C)cc(C(=O)Nc2cccc(C#Cc3cccc4[nH]nc(N)c34)c2)c1 | 43% |
| Cc1ccc(NC(=O)c2ccccc2Cl)cc1 | 114% |
| CCOP(=O)(OCC)OC[C@]12CCC(C)(C)C=C1[C@H]1CC[C@@H]3[C@@]4(C)CC[C@H](OP(=O)(OCC)OCC)C(C)(C)[C@@H]4CC[C@@]3(C)[C@]1(C)CC2 | -16.8% (active) |
| COc1ccc(/C=C2\COc3ccc(O)cc3C2=O)cc1 | 85.7% |
| Cc1ccc(C2C3CC4CCCCC4N3[C@@]3(C(=O)Nc4cc(Cl)ccc43)C2C(=O)c2nc3ccccc3[nH]2)cc1 (stereo partly drawn) | -10.9% (active) |
| O=C(c1nc2ccccc2[nH]1)C1C(c2ccc(F)cc2)C2CC3CCCCC3N2[C@@]12C(=O)Nc1ccc(Cl)cc12 (stereo partly drawn) | 41.6% |
| CC1=CCC(OC(=O)C(C)(C)CCC(O)(C(=O)OC2(C(C)C)CCC3(C)OC3C2)C(C)C)(C(C)C)CC1 (stereo not drawn) | -64.4% (active) |
| Cc1cc2c(C#N)n3c(c2cc1C)C(=O)C(c1ccccc1)Oc1ccccc1-3 (stereo not drawn) | 50% |

From PubChem BioAssay (NCI)
